The results in this text go back to paper PMC9911399, “Two distinct binding modes provide the RNA-binding protein RbFox with extraordinary sequence specificity”.

T1: RBFOX1 RRM RbFoxmut (Fox-RRM*) (Homo sapiens, UniProt Q9NWB1 109-208, R118D;E147R;N151S;E152T)
T1 sequence: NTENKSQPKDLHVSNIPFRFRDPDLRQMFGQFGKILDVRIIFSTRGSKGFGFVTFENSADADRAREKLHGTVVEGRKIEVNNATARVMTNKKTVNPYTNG

B1: UGGACAG (DNA:RNA)
RNA: GGGAGACCGGAAUUCAGAUUGUCCUGGACAGUUAAAUCCCGUCGUAGCCACCA
DNA 1: CAATCTGAATTCCGGTCTCCC
DNA 2: TGGTGGCTACGACGGGATT
B2: CCUUCUU (DNA:RNA)
RNA: B1 RNA with U25C, G26C, G27U, A28U, A30U, G31U
DNA 1: CAATCTGAATTCCGGTCTCCC
DNA 2: TGGTGGCTACGACGGGATT
B3: UCGGAUG (DNA:RNA)
RNA: B1 RNA with G26C, A28G, C29A, A30U
DNA 1: CAATCTGAATTCCGGTCTCCC
DNA 2: TGGTGGCTACGACGGGATT
B4: GAAGCGU (DNA:RNA)
RNA: B1 RNA with U25G, G26A, G27A, A28G, A30G, G31U
DNA 1: CAATCTGAATTCCGGTCTCCC
DNA 2: TGGTGGCTACGACGGGATT
B5: GCAUGUU (DNA:RNA)
RNA: GGGAGACCGGAAUUCAGAUUGUCCGCAUGUUUUAAAUCCCGUCGUAGCCACCA
DNA 1: CAATCTGAATTCCGGTCTCCC
DNA 2: TGGTGGCTACGACGGGATT
B6: CCCCGCA (DNA:RNA)
RNA: B5 RNA with G25C, A27C, U28C, U30C, U31A
DNA 1: CAATCTGAATTCCGGTCTCCC
DNA 2: TGGTGGCTACGACGGGATT
B7: GUUUUUU (DNA:RNA)
RNA: B5 RNA with C26U, A27U, G29U
DNA 1: CAATCTGAATTCCGGTCTCCC
DNA 2: TGGTGGCTACGACGGGATT
B8: CCGCAUG (DNA:RNA)
RNA: B5 RNA with G25C, A27G, U28C, G29A, U31G
DNA 1: CAATCTGAATTCCGGTCTCCC
DNA 2: TGGTGGCTACGACGGGATT
B9: CGCAUUG (DNA:RNA)
RNA: B1 RNA with U25C, G27C, C29U, A30U
DNA 1: CAATCTGAATTCCGGTCTCCC
DNA 2: TGGTGGCTACGACGGGATT
B10: CGCAUGU (DNA:RNA)
RNA: B1 RNA with U25C, G27C, C29U, A30G, G31U
DNA 1: CAATCTGAATTCCGGTCTCCC
DNA 2: TGGTGGCTACGACGGGATT
B11: GCAUAGU (DNA:RNA)
RNA: B5 RNA with G29A, U30G
DNA 1: CAATCTGAATTCCGGTCTCCC
DNA 2: TGGTGGCTACGACGGGATT
B12: GCAAUGU (DNA:RNA)
RNA: B5 RNA with U28A, G29U, U30G
DNA 1: CAATCTGAATTCCGGTCTCCC
DNA 2: TGGTGGCTACGACGGGATT
B13: GCCAUGU (DNA:RNA)
RNA: B5 RNA with A27C, U28A, G29U, U30G
DNA 1: CAATCTGAATTCCGGTCTCCC
DNA 2: TGGTGGCTACGACGGGATT
B14: UACUGCC (DNA:RNA)
RNA: B5 RNA with G25U, C26A, A27C, U30C, U31C
DNA 1: CAATCTGAATTCCGGTCTCCC
DNA 2: TGGTGGCTACGACGGGATT
B15: CCGGCAC (DNA:RNA)
RNA: B1 RNA with U25C, G26C, A28G, G31C
DNA 1: CAATCTGAATTCCGGTCTCCC
DNA 2: TGGTGGCTACGACGGGATT
B16: CUGGUGA (DNA:RNA)
RNA: B1 RNA with U25C, G26U, A28G, C29U, A30G, G31A
DNA 1: CAATCTGAATTCCGGTCTCCC
DNA 2: TGGTGGCTACGACGGGATT
B17: AGGAGUA (DNA:RNA)
RNA: B1 RNA with U25A, C29G, A30U, G31A
DNA 1: CAATCTGAATTCCGGTCTCCC
DNA 2: TGGTGGCTACGACGGGATT
B18: UAGUAGU (DNA:RNA)
RNA: B5 RNA with G25U, C26A, A27G, G29A, U30G
DNA 1: CAATCTGAATTCCGGTCTCCC
DNA 2: TGGTGGCTACGACGGGATT
B19: UCUCUCG (DNA:RNA)
RNA: B1 RNA with G26C, G27U, A28C, C29U, A30C
DNA 1: CAATCTGAATTCCGGTCTCCC
DNA 2: TGGTGGCTACGACGGGATT
B20: ACGUCAA (DNA:RNA)
RNA: B1 RNA with U25A, G26C, A28U, G31A
DNA 1: CAATCTGAATTCCGGTCTCCC
DNA 2: TGGTGGCTACGACGGGATT
B21: UUCCUAC (DNA:RNA)
RNA: B1 RNA with G26U, G27C, A28C, C29U, G31C
DNA 1: CAATCTGAATTCCGGTCTCCC
DNA 2: TGGTGGCTACGACGGGATT
B22: GAAAACG (DNA:RNA)
RNA: B5 RNA with C26A, U28A, G29A, U30C, U31G
DNA 1: CAATCTGAATTCCGGTCTCCC
DNA 2: TGGTGGCTACGACGGGATT
B23: GUCGGCU (DNA:RNA)
RNA: B5 RNA with C26U, A27C, U28G, U30C
DNA 1: CAATCTGAATTCCGGTCTCCC
DNA 2: TGGTGGCTACGACGGGATT
B24: GUCCGGC (DNA:RNA)
RNA: B5 RNA with C26U, A27C, U28C, U30G, U31C
DNA 1: CAATCTGAATTCCGGTCTCCC
DNA 2: TGGTGGCTACGACGGGATT
B25: CGGCUUG (DNA:RNA)
RNA: B1 RNA with U25C, A28C, C29U, A30U
DNA 1: CAATCTGAATTCCGGTCTCCC
DNA 2: TGGTGGCTACGACGGGATT
B26: ACCAGGC (DNA:RNA)
RNA: B5 RNA with G25A, A27C, U28A, U30G, U31C
DNA 1: CAATCTGAATTCCGGTCTCCC
DNA 2: TGGTGGCTACGACGGGATT
B27: CACCGGC (DNA:RNA)
RNA: B5 RNA with G25C, C26A, A27C, U28C, U30G, U31C
DNA 1: CAATCTGAATTCCGGTCTCCC
DNA 2: TGGTGGCTACGACGGGATT
B28: AGGCUUG (DNA:RNA)
RNA: B1 RNA with U25A, A28C, C29U, A30U
DNA 1: CAATCTGAATTCCGGTCTCCC
DNA 2: TGGTGGCTACGACGGGATT
B29: CCCCGGC (DNA:RNA)
RNA: B5 RNA with G25C, A27C, U28C, U30G, U31C
DNA 1: CAATCTGAATTCCGGTCTCCC
DNA 2: TGGTGGCTACGACGGGATT
B30: GUCGGGC (DNA:RNA)
RNA: B5 RNA with C26U, A27C, U28G, U30G, U31C
DNA 1: CAATCTGAATTCCGGTCTCCC
DNA 2: TGGTGGCTACGACGGGATT
B31: AGGAGGC (DNA:RNA)
RNA: B1 RNA with U25A, C29G, A30G, G31C
DNA 1: CAATCTGAATTCCGGTCTCCC
DNA 2: TGGTGGCTACGACGGGATT
B32: GGCUUGU (DNA:RNA)
RNA: B5 RNA with C26G, A27C, G29U, U30G
DNA 1: CAATCTGAATTCCGGTCTCCC
DNA 2: TGGTGGCTACGACGGGATT
B33: GGGCUUG (DNA:RNA)
RNA: B1 RNA with U25G, A28C, C29U, A30U
DNA 1: CAATCTGAATTCCGGTCTCCC
DNA 2: TGGTGGCTACGACGGGATT
B34: GGGGGGC (DNA:RNA)
RNA: B5 RNA with C26G, A27G, U28G, U30G, U31C
DNA 1: CAATCTGAATTCCGGTCTCCC
DNA 2: TGGTGGCTACGACGGGATT

Where a chain is given by its changes, count along the chain named. The full ranking holds about 16,000 sequences; the median of “ka relative to ugcaugu” is about 0.096, and the highest 2% start at about 0.35. The entries come from a sample that favours the highest values as a whole.

The target of this assay is T1, RBFOX1 RRM RbFoxmut (Fox-RRM*). Nature of the assay: EMSA; HiTS-Eq, 1 nM pool, 10 min; buffer printed only for the single-RNA assays: 10 mM Tris pH 7.5, 150 mM NaCl, 3.4 mM EDTA, 0.001% NP-40, 30 C. Conditions: tags: His6 N-terminal (pET28a); label: 5' 32P. The method, boiled down: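 These values rest on relative association constants, computed from read-count changes of each RNA species versus the control reaction and normalised to the cognate motif. Reads came from free RNA recovered by 8% native PAGE after purified RbFox RRM (wild type or mutant) at increasing concentrations was equilibrated for 10 min in 50 µL with 1 nM of a 5′-radiolabelled pool with 7 randomized nucleotides and DNA-annealed flanks.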
Turning to B1, the binding signal is 0.0526 KA relative to UGCAUGU. For the molecule B2, the binding signal was 0.0561 KA relative to UGCAUGU. With B3, the binding signal was 0.119 KA relative to UGCAUGU. For B4, the binding signal is 0.0921 KA relative to UGCAUGU. Consider B5, for which the binding signal was 0.776 KA relative to UGCAUGU.

For the molecule B6, the binding signal is 0.118 KA relative to UGCAUGU. Under B7 stands 0.0932 KA relative to UGCAUGU.

Turning to B8, the binding signal is 1.13 KA relative to UGCAUGU.

In the case of B9, the binding signal was 0.179 KA relative to UGCAUGU. Next, B10: 1.08 KA relative to UGCAUGU. As for B11, the binding signal was 0.192 KA relative to UGCAUGU. On to B12, for which the binding signal was 0.12 KA relative to UGCAUGU. In the case of B13, the binding signal was 0.188 KA relative to UGCAUGU.

On to B14, for which the binding signal is 0.217 KA relative to UGCAUGU.

For the molecule B15, the binding signal is 0.0571 KA relative to UGCAUGU.

In the case of B16, the binding signal is 0.0924 KA relative to UGCAUGU. As for B17, the binding signal was 0.168 KA relative to UGCAUGU. Regarding B18, the binding signal was 0.121 KA relative to UGCAUGU. Next, B19: 0.0757 KA relative to UGCAUGU. For the molecule B20, the binding signal was 0.0727 KA relative to UGCAUGU.

In the case of B21, the binding signal is 0.0836 KA relative to UGCAUGU.

Consider B22, for which the binding signal was 0.0811 KA relative to UGCAUGU. With B23, the binding signal is 0.116 KA relative to UGCAUGU. B24: the binding signal was 0.116 KA relative to UGCAUGU. With B25, the binding signal was 0.431 KA relative to UGCAUGU. Consider B26, for which the binding signal is 0.0949 KA relative to UGCAUGU.

With B27, the binding signal was 0.0862 KA relative to UGCAUGU.

Regarding B28, the binding signal was 0.388 KA relative to UGCAUGU. Consider B29, for which the binding signal is 0.0573 KA relative to UGCAUGU.

As for B30, the binding signal was 0.0929 KA relative to UGCAUGU. For the molecule B31, the binding signal was 0.118 KA relative to UGCAUGU. Regarding B32, the binding signal was 0.359 KA relative to UGCAUGU. For B33, the binding signal was 0.371 KA relative to UGCAUGU. For the molecule B34, the binding signal was 0.0893 KA relative to UGCAUGU.
